{
  "source": "PubChem BioAssay (EPA / NIEHS)",
  "note": "Active and inactive are the calls of the source. How the source made its calls: active means hit-call score of the fitted dose curve at least 0.9, where 1 is the maximum; inactive means score below 0.9.",
  "data": [
    {"read-out": "Cytochrome P450 (CYP24A1), CYP24A1 (gene 1591)", "assay": "LTEA_HepaRG_CYP24A1: Life Technologies and Expression Analysis (LTEA) Assay for Cytochrome P450 (CYP24A1) using HepaRG (AID 2283478)", "settings": "mRNA level, 48 h; actives raise or lower the signal", "summary_of_the_method": "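Human liver HepaRG cultures receive each chemical for 48 h across an eight-point half-log series topping at 100 uM in 0.5% DMSO. Induction or suppression of CYP24A1 mRNA is scored relative to vehicle after housekeeping-gene normalization.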", "values": [
      {"smiles": "CNC(=O)Oc1cccc2ccccc12", "AC50": "80.8 nM (active)"},
      {"smiles": "CCSC(=O)N1CCCCCC1", "outcome": "inactive"},
      {"smiles": "COc1ccc(-c2ccccc2)cc1NNC(=O)OC(C)C", "outcome": "inactive"},
      {"smiles": "CC(C)=CC1C(C(=O)OCc2coc(Cc3ccccc3)c2)C1(C)C", "note": "(stereo not drawn)", "outcome": "inactive"},
      {"smiles": "OC(c1ccc(Cl)cc1)(c1ccc(Cl)cc1)C(Cl)(Cl)Cl", "outcome": "inactive"},
      {"smiles": "COC(=O)NS(=O)(=O)c1ccc(N)cc1", "outcome": "inactive"},
      {"smiles": "CC(C)Oc1cccc(NC(=O)c2ccccc2C(F)(F)F)c1", "outcome": "inactive"},
      {"smiles": "CS(=O)(=O)c1cc(C(F)(F)F)ccc1C(=O)c1cnoc1C1CC1", "outcome": "inactive"},
      {"smiles": "CCOP(=O)(OCC)Oc1nc(Cl)c(Cl)cc1Cl", "outcome": "inactive"},
      {"smiles": "CCOP(=S)(OCC)Oc1nc(Cl)n(C(C)C)n1", "outcome": "inactive"},
      {"smiles": "CCOc1nc(F)cc2nc(S(=O)(=O)Nc3c(Cl)cccc3Cl)nn12", "outcome": "inactive"},
      {"smiles": "COP(=S)(OC)SCn1nnc2ccccc2c1=O", "outcome": "inactive"},
      {"smiles": "CNC(=O)N(C)c1nnc(C(C)(C)C)s1", "outcome": "inactive"},
      {"smiles": "Clc1nc(Cl)nc(Nc2ccccc2Cl)n1", "outcome": "inactive"},
      {"smiles": "Nc1c(Cl)c(Cl)nc(C(=O)O)c1Cl", "outcome": "inactive"},
      {"smiles": "Nc1c(Cl)c(F)nc(OCC(=O)O)c1Cl", "outcome": "inactive"},
      {"smiles": "CC1(C)CCC(=Cc2ccc(Cl)cc2)C1(O)Cn1cncn1", "note": "(stereo not drawn)", "outcome": "inactive"},
      {"smiles": "CSC(=O)c1c(C(F)F)nc(C(F)(F)F)c(C(=O)SC)c1CC(C)C", "outcome": "inactive"},
      {"smiles": "CCCCC(C#N)(Cn1cncn1)c1ccc(Cl)cc1", "note": "(stereo not drawn)", "outcome": "inactive"},
      {"smiles": "O=C(O)c1c(Cl)ccc2cc(Cl)cnc12", "outcome": "inactive"},
      {"smiles": "O=P(O)(O)CCCl", "outcome": "inactive"},
      {"smiles": "Cc1cnc(C2=NC(C)(C(C)C)C(=O)N2)c(C(=O)O)c1", "note": "(stereo not drawn)", "outcome": "inactive"},
      {"smiles": "CCOC(=O)C(C)OC(=O)c1cc(Oc2ccc(C(F)(F)F)cc2Cl)ccc1[N+](=O)[O-]", "note": "(stereo not drawn)", "outcome": "inactive"}
    ]}
  ]
}
